From PubChem BioAssay (NCATS)
Results filed as inconclusive are left out. Activity calls are given as the source filed them. Unless noted, calls come from the whole dose curve; as a rule, active = well fitted curve in the direction sought with a large enough effect; inconclusive = small, poorly fitted or top-dose-only effect, or another doubt; inactive = no such curve, though single readings can be large; an effect the other way counts as inactive or inconclusive.

Columns and labels:
[1] = target: Lysosomal acid glucosylceramidase (Homo sapiens) (UniProt P04062); test: Glucocerebrosidase-p2 (AID 348; in the data active = potency below about 10 µM; note: potency is the fitted concentration of half-maximal effect); settings: purified GBA, blue fluorogenic substrate, 40 min
Lysosomal acid glucosylceramidase (Homo sapiens), sequence (P04062 whole entry, looked up): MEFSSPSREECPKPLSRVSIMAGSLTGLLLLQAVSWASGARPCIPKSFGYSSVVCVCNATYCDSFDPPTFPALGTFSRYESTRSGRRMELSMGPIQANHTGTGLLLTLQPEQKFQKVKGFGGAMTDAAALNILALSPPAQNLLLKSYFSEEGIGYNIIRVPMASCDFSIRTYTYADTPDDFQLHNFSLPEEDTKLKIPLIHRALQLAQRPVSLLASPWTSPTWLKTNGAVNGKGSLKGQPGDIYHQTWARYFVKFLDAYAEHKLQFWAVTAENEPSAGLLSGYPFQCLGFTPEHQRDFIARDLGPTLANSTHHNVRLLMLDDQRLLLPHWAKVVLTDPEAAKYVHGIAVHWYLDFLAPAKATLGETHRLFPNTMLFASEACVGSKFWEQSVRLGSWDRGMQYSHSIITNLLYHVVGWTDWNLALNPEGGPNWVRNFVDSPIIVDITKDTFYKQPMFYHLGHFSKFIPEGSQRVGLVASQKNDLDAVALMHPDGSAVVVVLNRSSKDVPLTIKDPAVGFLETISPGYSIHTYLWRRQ
Procedure, shortened: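 Normal human glucocerebrosidase (0.2 nM) with blue fluorogenic substrate (80 uM final) in citrate/phosphate pH 5.9 with 10mM sodium taurocholate, 0.01% tween-20; 40 min RT, NaOH/glycine stop; fluorescence Ex 365/Em 440; AC50 from a titration from 0.6 nM upwards.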

[2] = target: Cytochrome P450 1A2 (Homo sapiens) (UniProt P05177); test: p450-cyp1a2 (AID 410; calls by dose curve; note: potency is the fitted concentration of half-maximal effect;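 for activity change, negative = inhibition: -100% = full effect of reference inhibitor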); settings: recombinant CYP1A2, luciferin-ME demethylation, luminescence; series mostly up to 57 µM
Cytochrome P450 1A2 (Homo sapiens), sequence (P05177 whole entry, looked up): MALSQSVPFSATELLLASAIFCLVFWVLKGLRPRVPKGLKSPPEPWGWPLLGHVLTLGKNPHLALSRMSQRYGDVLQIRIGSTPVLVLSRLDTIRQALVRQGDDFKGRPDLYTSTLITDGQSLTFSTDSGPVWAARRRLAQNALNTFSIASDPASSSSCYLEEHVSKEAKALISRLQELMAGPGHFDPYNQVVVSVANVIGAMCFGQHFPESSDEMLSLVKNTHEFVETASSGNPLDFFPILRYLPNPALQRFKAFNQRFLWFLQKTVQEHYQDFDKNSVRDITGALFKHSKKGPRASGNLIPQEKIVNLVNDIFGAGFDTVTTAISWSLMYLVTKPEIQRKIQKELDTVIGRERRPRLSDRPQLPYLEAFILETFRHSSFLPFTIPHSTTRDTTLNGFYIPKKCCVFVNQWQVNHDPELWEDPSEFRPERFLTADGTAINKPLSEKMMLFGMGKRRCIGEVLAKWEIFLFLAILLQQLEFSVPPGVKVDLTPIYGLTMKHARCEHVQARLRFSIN
Procedure, shortened: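 O-Demethylation of luciferin 6' methyl ether by human CYP1A2 is monitored as luciferase luminescence. Substrate sits at Km (100uM); enzyme is 20nM. Values are scaled to 57 uM furafylline as maximal inhibition.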

[3] = target: Glucocorticoid receptor (Homo sapiens) (UniProt P04150); test: GR-GFP Redistribution (AID 450;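 active = compounds whose dose series gives a full or clear partial fitted curve of increased nuclear translocation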; note: potency is the fitted concentration of half-maximal effect); settings: U2OS GR-GFP nuclear translocation, laser cytometry, 2 h
Glucocorticoid receptor (Homo sapiens), sequence (P04150 whole entry, looked up, the tested form may be a part): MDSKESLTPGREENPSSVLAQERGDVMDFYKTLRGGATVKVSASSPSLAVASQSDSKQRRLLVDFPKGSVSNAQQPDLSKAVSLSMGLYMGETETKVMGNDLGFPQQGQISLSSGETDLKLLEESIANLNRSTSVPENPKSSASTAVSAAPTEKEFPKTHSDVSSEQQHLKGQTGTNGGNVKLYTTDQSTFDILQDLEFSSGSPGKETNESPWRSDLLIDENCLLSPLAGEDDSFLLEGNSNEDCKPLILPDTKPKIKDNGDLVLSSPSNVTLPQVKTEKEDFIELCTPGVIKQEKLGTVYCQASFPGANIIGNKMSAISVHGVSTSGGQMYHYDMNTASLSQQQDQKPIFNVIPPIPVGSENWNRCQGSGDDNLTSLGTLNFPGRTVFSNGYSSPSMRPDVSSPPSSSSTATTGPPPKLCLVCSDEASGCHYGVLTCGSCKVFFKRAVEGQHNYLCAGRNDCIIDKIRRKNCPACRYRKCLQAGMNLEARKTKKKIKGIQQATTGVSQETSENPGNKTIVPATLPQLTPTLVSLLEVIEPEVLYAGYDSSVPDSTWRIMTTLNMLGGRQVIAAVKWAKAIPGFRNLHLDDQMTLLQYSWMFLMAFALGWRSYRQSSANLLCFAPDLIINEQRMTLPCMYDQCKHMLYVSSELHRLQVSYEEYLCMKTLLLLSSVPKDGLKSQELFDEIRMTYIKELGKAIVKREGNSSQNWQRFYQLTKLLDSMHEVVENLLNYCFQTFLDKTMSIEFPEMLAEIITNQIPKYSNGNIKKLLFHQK

[4] = target: Glucocorticoid receptor (Homo sapiens) (UniProt P04150); test: GR-EFC Redistribution (AID 451; calls by dose curve; note: potency is the fitted concentration of half-maximal effect); settings: CHO-K1 GR-EFC translocation, beta-gal luminescence, 2 h
Procedure, shortened: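 Translocation of GR-ED fusion to nuclear EA restores b-gal, read by luminescence after 1 h room-temperature detection. Engineered CHO-K1 biosensor cells, 1,000/well, exposed 2 h at 37 C to titrations up to 46 uM final.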

[5] = target: 3',5'-cyclic-AMP phosphodiesterase 4B (Homo sapiens) (UniProt Q07343); test: qHTS Assay for Inhibitors of PDE-IV (AID 607; active = well fitted activation curve with a large enough effect in the main read-out, with a control signal flat, not every such curve was filed as active; note: % of control where 0% means no effect); settings: HEK293 ACTOne CNG channel cells, membrane potential fluorescence; series mostly up to 22.9 µM
3',5'-cyclic-AMP phosphodiesterase 4B (Homo sapiens), sequence (Q07343 whole entry, looked up): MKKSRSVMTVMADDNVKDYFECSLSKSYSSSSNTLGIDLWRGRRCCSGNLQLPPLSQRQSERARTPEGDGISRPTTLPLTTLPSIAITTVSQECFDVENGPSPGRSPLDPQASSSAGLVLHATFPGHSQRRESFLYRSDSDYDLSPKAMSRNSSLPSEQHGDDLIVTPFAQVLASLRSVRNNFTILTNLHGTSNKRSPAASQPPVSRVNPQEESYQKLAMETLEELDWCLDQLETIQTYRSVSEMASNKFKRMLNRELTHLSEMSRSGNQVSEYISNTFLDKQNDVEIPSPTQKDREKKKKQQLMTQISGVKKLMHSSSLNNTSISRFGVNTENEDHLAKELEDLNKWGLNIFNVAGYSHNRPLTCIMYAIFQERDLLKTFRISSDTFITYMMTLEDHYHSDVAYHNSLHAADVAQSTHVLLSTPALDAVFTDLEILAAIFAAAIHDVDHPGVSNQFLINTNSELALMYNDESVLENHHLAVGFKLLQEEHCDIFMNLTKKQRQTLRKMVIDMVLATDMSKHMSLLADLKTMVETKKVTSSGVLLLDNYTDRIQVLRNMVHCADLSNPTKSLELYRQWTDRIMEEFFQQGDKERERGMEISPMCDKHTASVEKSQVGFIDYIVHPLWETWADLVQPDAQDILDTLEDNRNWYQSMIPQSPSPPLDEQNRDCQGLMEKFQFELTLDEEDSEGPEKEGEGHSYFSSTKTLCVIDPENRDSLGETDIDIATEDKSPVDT
Procedure, shortened: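 HEK293 ACTOne cells with CNG channel (1000/well), endogenous PDE4; membrane potential dye, compounds up to 22.9 uM final. Fluorescence Ex 535/Em 590; RO 20-1724 (100 uM final) as reference.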

[6] = qHTS Assay for Identification of Small Molecule Agonists for Hypoxia Response Element Signaling Pathway (AID 914; active = well fitted activation curve with a large enough effect in the signal ratio, with a control signal flat, not every such curve was filed as active; the % refers to the signal ratio; note: potency is the fitted concentration of half-maximal effect; for activation: % of control where 0% means no effect); settings: ME-180 HRE-bla reporter, beta-lactamase ratio, CoCl2, 17 h; activation: stronger effect = higher value
Procedure, shortened: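 ME-180 cells carrying an HRE-driven beta-lactamase reporter were treated with compounds in a titration series plus an EC50 level of CoCl2 for 17 h at 37 degrees Celsius; CCF4 readout as the 460nm/530nm ratio gave AC50 values.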

[7] = qHTS Assay for Lipid Storage Modulators (AID 1519; calls by dose curve); settings: Drosophila S3 cells, BODIPY lipid droplet/cell ratio, laser cytometry, cells loaded with oleic acid; for activity change, negative = inhibition: at 57.5 µM (top of the series)
Procedure, shortened: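 Cells seeded at 5,000 per well were treated with compounds over a concentration series and loaded with oleic acid (400 uM, as added). Lipid droplet fluorescence (488 nm excitation, 500-530 nm channel) was read by laser-scanning cytometry and normalized to 20 uM Triacsin C.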

[8] = target: Dual specificity protein kinase CLK4 (Homo sapiens) (UniProt Q9HAZ1); test: qHTS Assay for Inhibitors of CDC-like Kinase 4 (Kinase-Glo Assay) (AID 1770); settings: recombinant Clk4, Kinase-Glo ATP depletion luminescence; series mostly up to 66.7 µM; note: nearly all actives have a fitted effect of over 65% in size; note: potency is the fitted concentration of half-maximal effect
Dual specificity protein kinase CLK4 (Homo sapiens), sequence (Q9HAZ1 whole entry, looked up): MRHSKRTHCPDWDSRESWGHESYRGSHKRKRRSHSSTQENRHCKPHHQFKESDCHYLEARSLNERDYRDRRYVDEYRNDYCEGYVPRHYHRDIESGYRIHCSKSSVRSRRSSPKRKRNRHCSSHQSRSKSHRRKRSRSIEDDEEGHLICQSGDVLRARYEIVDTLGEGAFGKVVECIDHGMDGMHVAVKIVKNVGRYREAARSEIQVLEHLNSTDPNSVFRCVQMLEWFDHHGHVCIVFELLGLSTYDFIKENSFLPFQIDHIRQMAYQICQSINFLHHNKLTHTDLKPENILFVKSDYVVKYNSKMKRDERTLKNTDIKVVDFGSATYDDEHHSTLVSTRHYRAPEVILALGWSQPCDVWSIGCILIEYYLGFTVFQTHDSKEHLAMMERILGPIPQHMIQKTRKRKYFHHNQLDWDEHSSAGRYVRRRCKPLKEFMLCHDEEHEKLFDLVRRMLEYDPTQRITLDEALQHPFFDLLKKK
Procedure, shortened: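 Clk4 25 nM, RS peptide 100 uM, ATP 1 uM, pH 7.5 Tris, 10 mM MgCl2, 2.5 mM DTT; 4.5 h RT; ATP depletion read by Kinase-Glo luminescence.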

[9] = target: Dual specificity protein kinase CLK4 (Homo sapiens) (UniProt Q9HAZ1); test: qHTS Assay for Inhibitors of CDC-like Kinase 4 (ADP-Glo Assay) (AID 1771); settings: recombinant CLK4, ADP-Glo luminescence; series mostly up to 80 µM; note: nearly all actives have a fitted effect of over 70% in size; note: potency is the fitted concentration of half-maximal effect
Procedure, shortened: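 Compounds are pin-transferred onto substrate mix (100 uM RS peptide, 1 uM ATP), then 25 nM Clk4 is added. After 1 hr at room temperature, ADP-Glo reagent runs 45 min, detection reagent 30 min, then luminescence is read.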

[10] = target: Dual specificity protein kinase CLK4 (Homo sapiens) (UniProt Q9HAZ1); test: qHTS Assay for Inhibitors of CDC-like Kinase 4 (ADP-FP Assay) (AID 1795); settings: Transcreener ADP fluorescence polarization; series mostly up to 50 µM; note: nearly all actives have a fitted effect of over 60% in size; note: potency is the fitted concentration of half-maximal effect
Procedure, shortened: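 Kinase activity was followed as ADP output, converted from fluorescence polarization with a calibration curve. Reactions ran one hour at low ATP (1 uM) with RS peptide substrate.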

[11] = target: Ubiquitin carboxyl-terminal hydrolase 1 (Homo sapiens) (UniProt O94782); test: Inhibitors of USP1/UAF1: Pilot qHTS (AID 504865); settings: purified USP1/UAF1, Ub-rhodamine cleavage fluorescence; series mostly up to 54.9 µM;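 note: rhodamine fluorescence freed from ubiquitin-rhodamine substrate followed over time; top concentration of the series differs between compounds; % is set by controls: 0 for no effect and ±100 for the full control effect; nearly all actives have a fitted effect of over 35% in size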
Ubiquitin carboxyl-terminal hydrolase 1 (Homo sapiens), sequence (O94782 whole entry, looked up): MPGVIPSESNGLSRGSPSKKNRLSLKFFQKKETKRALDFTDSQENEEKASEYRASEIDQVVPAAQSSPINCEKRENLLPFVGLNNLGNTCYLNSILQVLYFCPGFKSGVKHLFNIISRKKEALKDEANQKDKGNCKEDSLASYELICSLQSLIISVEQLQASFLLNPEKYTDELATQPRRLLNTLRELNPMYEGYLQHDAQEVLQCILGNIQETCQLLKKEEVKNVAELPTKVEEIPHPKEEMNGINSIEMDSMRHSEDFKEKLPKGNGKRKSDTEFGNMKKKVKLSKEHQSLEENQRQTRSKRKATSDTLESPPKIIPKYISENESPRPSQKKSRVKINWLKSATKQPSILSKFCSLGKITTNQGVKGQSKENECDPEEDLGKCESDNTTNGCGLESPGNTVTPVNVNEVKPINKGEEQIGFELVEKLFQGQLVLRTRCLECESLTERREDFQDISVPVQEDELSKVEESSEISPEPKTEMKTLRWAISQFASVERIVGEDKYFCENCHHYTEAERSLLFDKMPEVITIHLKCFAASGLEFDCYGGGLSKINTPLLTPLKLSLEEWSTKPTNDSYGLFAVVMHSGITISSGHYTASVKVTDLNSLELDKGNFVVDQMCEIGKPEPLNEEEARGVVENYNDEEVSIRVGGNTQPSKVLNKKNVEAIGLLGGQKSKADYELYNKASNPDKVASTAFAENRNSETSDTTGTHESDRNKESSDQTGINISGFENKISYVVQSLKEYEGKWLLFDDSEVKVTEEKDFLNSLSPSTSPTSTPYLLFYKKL
Procedure, shortened: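 Enzyme-free wells gave the negative control, while test wells held 1nM USP1/UAF1 preincubated with compound for 15 min at room temperature. Ub-Rho at 150nM final started the reaction, and fluorescence at 480/540 nm was recorded kinetically.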

[12] = Primary qHTS for small molecule stabilizers of the endoplasmic reticulum resident proteome: Secreted ER Calcium Modulated Protein (SERCaMP) assay (AID 1508630); settings: SH-SY5Y GLuc-SERCaMP (Gaussia luciferase released on ER calcium loss) secretion, thapsigargin, luminescence; series mostly up to 38.4 µM; note: % is set by controls: 0 for no effect and ±100 for the full control effect
Procedure, shortened: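 The SH-SY5Y reporter protocol was run at 3 concentrations up to 38.3 uM (primary) or 11 concentrations (follow-up): 16 h compound, 100 nM thapsigargin for 4 h, then extracellular luciferase luminescence.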

[13] = Stat Signaling Pathway (AID 446; active = well fitted curve in either direction with a large enough effect, not every such curve was filed as active;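 note: ME-180 cervical cancer cells given 40 pM IL-6 alongside compound; SIE-controlled beta-lactamase reporter measured as 460/530 nm FRET emission ratio; % is set by controls: 0 for no effect and ±100 for the full control effect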); settings: ME-180 (cervical carcinoma) SIE beta-lactamase reporter, IL-6 stimulated, 5 h; at 7.69 µM (top of the series) unless noted
Procedure, shortened: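 Normalization used AC90 stimulation (300 pM IL-6) and AC90 inhibition (125 nM pan-JAK inhibitor at 40 pM IL-6). The underlying signal is SIE-driven beta-lactamase in ME-180 cells after 5 h IL-6 exposure with compound.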

[14] = target: Mitogen-activated protein kinase 10 (Mus musculus) (UniProt Q61831); test: JNK3 AlphaScreen Assay (AID 530; active = well fitted curve in either direction with a large enough effect, not every such curve was filed as active;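 note: kinase came from lysate of stimulated human HepG2 cells; signal reports phosphorylation of biotinylated GST-cJun 1-79 at Ser73 with 10 µM ATP; % is set by controls: 0 for no effect and ±100 for the full control effect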); settings: JNK3 lysate, c-Jun phosphorylation; series mostly up to 57.1 µM
Procedure, shortened: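 qHTS titrations with 15 min compound pre-incubation before adding ATP (10 uM final). Read-out: AlphaScreen of Ser73-phosphorylated biotin-GST-cJun using HepG2 lysate JNK3 activated by IL-1β and TNFα.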

[15] = target: Cytochrome P450 3A4 (Homo sapiens) (UniProt P08684); test: qHTS Assay for Activators of Cytochrome P450 3A4 (AID 885); settings: recombinant CYP3A4, Luciferin-PPXE luminescence, 60 min; series mostly up to 57.1 µM; note: nearly all actives have a fitted effect of over 65% in size
Cytochrome P450 3A4 (Homo sapiens), sequence (P08684 whole entry, looked up): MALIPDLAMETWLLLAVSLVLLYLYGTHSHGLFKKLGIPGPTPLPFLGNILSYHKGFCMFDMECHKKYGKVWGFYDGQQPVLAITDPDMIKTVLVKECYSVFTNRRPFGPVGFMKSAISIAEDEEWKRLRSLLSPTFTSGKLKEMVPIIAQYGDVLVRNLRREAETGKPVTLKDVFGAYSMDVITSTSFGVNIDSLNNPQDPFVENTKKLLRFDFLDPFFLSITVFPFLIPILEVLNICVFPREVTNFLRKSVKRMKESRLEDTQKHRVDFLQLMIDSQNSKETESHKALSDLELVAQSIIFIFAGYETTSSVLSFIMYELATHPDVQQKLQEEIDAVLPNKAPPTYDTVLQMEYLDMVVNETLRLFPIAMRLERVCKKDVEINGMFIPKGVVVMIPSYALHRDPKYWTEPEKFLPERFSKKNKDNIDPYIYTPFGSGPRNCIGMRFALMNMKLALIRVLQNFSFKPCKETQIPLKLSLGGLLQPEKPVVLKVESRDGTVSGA
Procedure, shortened: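 Human CYP3A4 dealkylates Luciferin-PPXE to luciferin, which luciferase detection converts to light. Substrate was at its KM (25uM), buffer 200mM KPO4, reaction 60 min at RT.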

[16] = NFAT Signaling Pathway (AID 444; active = well fitted curve in either direction with a large enough effect, not every such curve was filed as active;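 note: carbachol stimulus at about its EC50 of 1 µM final; % is set by controls: 0 for no effect and ±100 for the full control effect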); settings: Jurkat NFAT-bla M1, carbachol, beta-lactamase ratio, 5 h; at 7.69 µM (top of the series) unless noted
Procedure, shortened: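 Read-out: CCF4 FRET ratio (460 nm/530 nm) after 1 h RT dye loading, used for %activity and AC50 from titration series. Cells: Jurkat NFAT-β-lactamase/M1 line, treated with compound plus 1 uM carbachol for 5 h, 37 °C.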

[17] = measured here: cell count channel max response
[18] = measured here: lipid channel max response

CN1CCN(c2ncc3nc(-c4ccc(F)cc4)c(=O)n(Cc4cccs4)c3n2)CC1
inactive: Potency [1] > 11.4 µM | Potency [3] > 9.22 µM | Potency [4] > 46 µM | Potency [5] | activity change, negative = inhibition [7] -3.43% | Potency [8] | Potency [9] | Potency [10] | Potency [11] | Potency [12]
0.564%: max response [7, 18]
8.36%: max response [7, 17]
active: Potency [2] 25.1 µM | Potency [6] 3.16 µM

COCCNc1ncnc2ccc(-c3cccc(OC)c3)cc12
inactive: Potency [1] > 11.4 µM | activity, negative = inhibition [13] -27.4% | Potency [3] > 46 µM | Potency [4] > 46 µM | outcome [14] | Potency [5] | Potency [15] | activity change, negative = inhibition [7] -4.77% | Potency [11] | Potency [12]
active: Potency [2] 0.794 µM | Potency [8] 0.708 µM | Potency [9] 0.562 µM | Potency [10] 0.501 µM
-14.2%: max response [7, 18]
-9.38%: max response [7, 17]

COc1cccc(Cn2c(=O)c(-c3cc(F)cc(F)c3)nc3cnc(N4CCN(C)CC4)nc32)c1
19%: max response [7, 17]
18.2%: max response [7, 18]
inactive: Potency [1] > 11.4 µM | Potency [2] | Potency [3] > 9.22 µM | Potency [4] > 46 µM | outcome [14] | Potency [5] | Potency [15] | activity change, negative = inhibition [7] 1.17% | Potency [8] | Potency [9] | Potency [10] | Potency [11] | Potency [12]

COCCNc1ncnc2ccc(-c3cccnc3)cc12
active: Potency [2] 0.2 µM | Potency [8] 12.6 µM | Potency [9] 12.6 µM | Potency [10] 10 µM
-8.04%: max response [7, 18]
inactive: Potency [1] > 11.4 µM | activity, negative = inhibition [13] 18% | Potency [3] > 46 µM | outcome [14] | Potency [5] | Potency [15] | activity change, negative = inhibition [7] 5.11% | Potency [11] | Potency [12]
-1.43%: max response [7, 17]

CCNc1ncc2ncc(=O)n(Cc3cccs3)c2n1
active: Potency [2] 2 µM | Potency [8] 3.16 µM | Potency [9] 5.62 µM | Potency [10] 5.01 µM
16.4%: max response [7, 18]
inactive: Potency [1] > 11.4 µM | activity change, negative = inhibition [16] -8.48% | activity, negative = inhibition [13] -24.4% | Potency [3] > 9.22 µM | Potency [4] > 46 µM | outcome [14] | Potency [5] | Potency [15] | activation [6] -28.8% | activity change, negative = inhibition [7] 5.21% | Potency [11] | Potency [12]
12.7%: max response [7, 17]
